Most compounds without a hit are left out; they make up all but 14% or so of the library.
HCV inh = blocks hepatitis C virus; Huh7.5.1 HCVcc-Cre infection, luciferase reporter, 44 h; Potency, µM (highest dose often 41.8 µM), without a hit: at the top dose activity change, negative = inhibition, hits mostly inhibitors; hit rate 3.4% among 340,000; AID 651820; note: potency is the fitted concentration of half-maximal effect
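HCVcc-Cre virus at an moi near 0.5 was added right after compound to cells cultured 4 h from seeding (1,000 cells/well). Luciferase activity was determined 44 h later, 15 min after substrate addition at RT.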
Pf growth 96h = inhibits malaria parasite growth, 96 h. Potency, µM (top dose mostly 28.7 µM), for the others: at the top dose activity change, negative = inhibition, most hits filed as inhibitors. hit rate 6.9% among 320,000. P. falciparum luciferase reporter growth, 96 h. AID 504834; note: potency is the fitted concentration of half-maximal effect
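Erythrocytes infected with luciferase-expressing P. falciparum were dispensed at 2% hematocrit and 0.05% parasitemia (final), then incubated with compounds 96 hours at 37 C in 5% CO2. Luminescence after detection reagent addition reported growth.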
MARV entry inh = blocks Marburg virus binding to or entry into cells | Potency, µM (top dose mostly 37.8 µM), for the others: at the highest dose activity change, negative = inhibition, most hits filed as inhibitors | hit rate 1.8% among 300,000 | Marburg virus pseudotyped entry inhibition, cell reporter; calls by dose curve; tested in HEK293 cells; note: potency is the fitted concentration of half-maximal effect
HCMV inh = blocks human cytomegalovirus replication; hit rate 4.5% among 410,000; AID 1259415; HFF cells, HCMV-luciferase reporter, 72 h; stronger effect = lower value; activity change, negative = inhibition, % at 57.5 µM; in the data active = activity change below about -60%; inconclusive = no clear call, values can overlap the other calls; inactive = above about -39%
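Two compound doses tested in HFFs infected with HCMV-luciferase, MOI 1 PFU/cell, 72 h at 37C. Lysate luminescence read with OneGlo; data normalized against buffer-only and 10uM Salinomycin inhibitor controls.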
Pf growth 48h = P. falciparum growth inhibition at 48 hours (one generation); P. falciparum luciferase growth in erythrocytes, 48 h; Potency, µM (top dose mostly 28.7 µM), for the others: at the top dose activity change, negative = inhibition, hits mostly inhibitors; hit rate 5.9% among 310,000; AID 504832; note: potency is the fitted concentration of half-maximal effect
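Luciferase-expressing P. falciparum in infected erythrocytes (2% hematocrit, 0.1% parasitemia final) in RPMI 1640/0.5% Albumax were exposed to compound for 48 hours at 37 C, 5% CO2; growth read as luminescence.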
Lassa entry inh = Lassa virus entry inhibition | AID 540256 | hit rate 1.2% among 300,000 | Lassa virus pseudotype entry inhibition, cell reporter | Potency, µM (doses to about 37.9 µM), inactives show at the highest dose activity change, negative = inhibition, hits mostly inhibitors; calls by dose curve; tested in HEK293 cells; note: potency is the fitted concentration of half-maximal effect; nearly all actives have a fitted effect of over 50% in size
* = called active by the depositor; ? = inconclusive; nt = no result given; [ ] = remark or other dose. Unless noted, calls come from the whole dose curve; as a rule, active = well fitted inhibition curve with a large enough effect; inconclusive = small, poorly fitted or top-dose-only effect, or another doubt; inactive = no such curve, though single readings can be large or run the other way. % is set by controls: 0 for no effect and ±100 for the full control effect.

SMILES	HCV inh	Pf growth 96h	MARV entry inh	HCMV inh	Pf growth 48h	Lassa entry inh
CCOc1ccc(CCNC(=O)c2cccc(S(=O)(=O)N3CCOCC3)c2)cc1OCC	?	?	1.7%	5.4	?	-21.4%
CC(=O)c1cccc(NC(=O)C2CC(=O)N(c3cccc(C)c3C)C2)c1 (stereo unspecified)	9.2%	20.6%	-10.1%	-10.3	1.47µM*	-3.5%
O=[N+]([O-])c1cccc(COc2ccc(CO)cc2)c1	nt	nt	?	44.2	nt	nt
Cc1ccc(Cl)cc1NC(=O)C[n+]1ccc(Cc2ccc([N+](=O)[O-])cc2)cc1	?	1.85µM*	nt	3.4	?	nt
Cc1cc(C)c(S(=O)(=O)c2ccccc2)c(OC(=O)c2c(Cl)cc(Cl)cc2Cl)n1	?	14.0%	?	3.6	3.7µM*	?
CN(C)S(=O)(=O)c1cccc(-c2nn(-c3ccccc3)cc2/C=C(\C#N)c2nc3ccccc3[nH]2)c1	?	1.47µM*	?	21.0	2.08µM*	-8.1%
CCc1nn(CCCC(=O)NCc2ccc(OC(C)C)cc2)c(=O)c2cc3occc3n12	8.91µM*	7.4%	?	?	10.7%	18.0%[46.1 µM]
CC(Nc1nc(-c2ccccc2O)nc2ccccc12)c1ccccc1 (stereo unspecified)	?	?	-6.3%[46.1 µM]	15.0	?	-8.4%
CCN(c1ccccc1)S(=O)(=O)c1cccc(C(=O)NCC(c2ccc(F)cc2)N2CCOCC2)c1 (stereo unspecified)	?	nt	?	-15.5	nt	?
Cc1cccc(CCNC(=O)C2CCC(CNS(=O)(=O)c3ccccc3)CC2)c1 (stereo unspecified)	nt	nt	nt	-1.0	nt	-6.6%[46.1 µM]
Cc1cc2nc(CN(C)C(=O)C3CCC(=O)N(C4CCCC4)C3)[nH]c2cc1C (stereo unspecified)	nt	nt	nt	47.6	nt	nt
CC(Sc1nnc(-c2cccs2)n1-c1ccccc1)C(=O)NCc1ccc2c(c1)OCO2 (stereo unspecified)	-14.4%	10.4µM*	-24.8%	-26.9	nt	?
COc1ccc(-n2nc3c(c2NC(=O)c2ccc(Br)o2)CS(=O)(=O)C3)cc1	11.6%	?	nt	0.0	-2.6%	nt
CCOC(=O)c1c(C)oc2ccc(O)c(CN(C)C)c12	14.0%	-56.0%	-3.6%[46.1 µM]	20.0	-14.1%	-17.2%
CC(C#N)Sc1ccc(S(=O)(=O)N(C)C2CCCCC2)cn1 (stereo unspecified)	7.4%	-9.9%	nt	-61.6*	1.1%	nt
COC[C@@H](O)[C@H]1OCc2ccccc2[C@H]1C=Cc1ccccc1	nt	nt	6.8%[14.2 µM]	nt	nt	nt
CCOC(=O)N1CCN(Cc2nc3cc(NC(=O)c4cccs4)ccc3n2CC)CC1	?	112.6%	nt	-16.4	2.94µM*	nt
CC(=NN1CC(=O)NC1=O)c1ccc([N+](=O)[O-])o1	?	nt	?	18.7	nt	?
COc1ccc(NC(=O)Cn2cc(C(=O)C3CCCCC3)c3ccccc32)cc1	nt	nt	1.8%[46.1 µM]	13.5	nt	0.7%[46.1 µM]
Fc1ccc(CN2CCCCCCC2)cc1	3.0%	11.8%	8.2%	6.2	nt	0.2%
N/C(CCS(=O)(=O)c1ccc(Cl)cc1)=N\OC(=O)c1ccc(Cl)cc1	-22.8%	?	nt	16.4	?	nt
C#CCN1CC(COCCCC)Oc2cccc(F)c2S1(=O)=O (stereo unspecified)	nt	nt	nt	-15.5	nt	-1.4%[46.1 µM]
CCOC(=O)CNC(=O)C1COc2ccccc2O1 (stereo unspecified)	17.3%	30.8%	20.8%	-4.8	7.7%	-10.6%
CC(=O)OCCNc1nc(-c2ccccc2)nc2ccccc12	10µM*	10.7%	-12.3%	4.8	-15.8%	5.3%
CC(C)CCn1c(=O)c2cccnc2n(CC(=O)Nc2ccccc2)c1=O	nt	nt	?	22.8	nt	nt
CN(Cc1ccccc1)C(=O)C1CCN(S(=O)(=O)c2ccc3c(c2)oc(=O)n3C)CC1	nt	nt	0.7%[46.1 µM]	-7.9	nt	-1.4%[46.1 µM]
